Data on 40 compounds can be found in PubChem BioAssay (NCI).

About 83,000 compounds went through this panel and 20% of them were active in at least one assay; those are over-represented in the sample as a whole.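 Cells were grown in 96-well plates and exposed to the test compound at a single concentration for 48 hours; results are reported as percent growth, with values below 10 considered active.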 A number with no mark means an inactive call. Active and inactive are the calls of the source.

The assay has as its system HOP-62 NSCLC. The experiment in a line: NCI-60 one-dose screen, 48 h (100 = growth as untreated, 0 = no growth, -100 = all killed). The settings on record: 10 µM unless noted. The method, then:
Growth inhibition of the HOP-62 human Non-Small Cell Lung tumor cell line is measured as a screen for anti-cancer activity. Cells are grown in 96 well plates and exposed to the test compound for 48 hours. Compounds are tested at a single concentration, which is 10^-5 M for most compounds. The reported endpoint is percent growth (GI% or GIPRCNT), where numbers from 0 - 100% represent growth inhibition, and numbers from -100% - 0 represent cell death. For example, a value of 40 represents 60% growth inhibition. A value of 0 means no net growth occurred over the course of the experiment. A value of -40 indicates 40% of cells at the beginning of the experiment died by the end of the experiment. A value of -100 means all cells are dead at the end of the experiment.
NCI-60 Human Tumor Cell Lines Screen was performed using the standard one-dose NCI protocol, which is described in more detail at https://dtp.cancer.gov/discovery_development/nci-60/default.htm.
Compounds with GIPRCNT values below 10 were considered active. Activity score was based on GIPRCNT using the following formula: […]
Score is 0 for GIPRCNT values of 100 or above, 50 for GIPRCNT values of 0, and 100 for GIPRCNT values of -100.
Take `O=C(CCCCCCNC(=O)C(O)(O)C(F)(F)F)Nc1ncc(-c2ccc(Br)cc2)s1`: the growth is -6.49% (active). In the case of `O=S(=O)(NCCCNc1nccc(-c2[nH]c(-c3ccccc3)nc2-c2ccc(F)c(O)c2)n1)c1ccccc1`, the growth was 120%.

On to `O=S(=O)(Oc1ccc(-c2cn3ccoc3n2)cc1)c1cccc(C(F)(F)F)c1`, for which the growth is 104%. Regarding `Clc1ccc2[nH]cc(-c3cncn3CCc3ccc4c(c3)OCO4)c2c1`, the growth is 85.5%.

Consider `O=C(/C=C/c1cccc(C(F)(F)F)c1)Nc1cccc(C(F)(F)F)c1`, for which the growth was 58.4%.

For `NNc1nnc2nc(Nc3ccccc3)nc(Nc3ccc(S(N)(=O)=O)cc3)n12`, the growth is 111%.

Regarding `CCCCOc1ccc(S(=O)(=O)N2CCN(c3nc(C)cc(N4CCOCC4)n3)CC2)cc1`, the growth was 59%. The value for `Cn1cc(C2=C(c3coc4cc(Br)ccc34)C(=O)NC2=O)c2ccccc21` was 71%; that for `C#CCn1cc(/C=N/Nc2nc(-c3ccc(Br)cc3)cs2)c2ccccc21` was 97.5%. As to `CCOC(=O)Nc1ccc2c(ccn2C(=O)c2cccc(F)c2)c1`, the growth was 35.2%. The value for `COc1ccccc1/C=C/C(=O)c1nnn(-c2ccc(F)cc2)c1C` was 72.2%; that for `COc1ccc(-c2c(C(N)=O)c(N)n(Cc3nc4ccccc4[nH]3)c(=O)c2C#N)c(OC)c1` was 94.9%.

Consider `CCOC(=O)c1c(N)c(C#N)cn1Cc1ccc(Cl)cc1Cl`, for which the growth was 68.7%. The same measure for `CCCCc1nc2c(N)nc3ccccc3c2n1Cc1cccc(CN)c1`: 57.3%; for `Cc1ccc2c(n1)C(=O)C(Cl)=C(Nc1cccc(C(F)(F)F)c1)C2=O`: 141%; for `CCOP(=O)(OCC)OC[C@]12CCC(C)(C)CC1C1=CC[C@@H]3[C@@]4(C)CCCNC(C)(C)[C@@H]4CC[C@@]3(C)[C@]1(C)CC2` (stereo not given in full): 101%. The value for `C=C1CCc2nc(SCC(=O)O)ccc2N1` was 103%. Consider `O=C(Nc1ccc(N=Cc2c(O)[nH]c3ccccc23)cc1)Nc1ccc(S(=O)(=O)Nc2ncccn2)cc1`, for which the growth is 99%. The value for `CN1CC[C@@H]2[C@@]3(C)CC[C@H](O)C(C)(C)[C@@H]3CC[C@@]2(C)[C@]2(C)CC[C@@]3(CO)CCC(C)(C)C[C@@H]3C12` (stereo not given in full) was 101%. Turning to `COc1cc(NC(=O)Nc2cccc(-c3cc(=O)c4c(OC)c(OC)c(OC)cc4o3)c2)cc(OC)c1OC`, the growth is 49.7%. The value for `CC(C)NC(=O)c1cc(-c2ccc(NC(=O)Nc3ccc(F)c(C(F)(F)F)c3)cc2)nc2cccnc12` was 80.8%; that for `CCCCN1C(=O)/C(=c2\sc3n(c2=O)C2C(NN=3)N(CC)C(=O)N2CC)c2cccc(C)c21` (stereo not given) was 46.8%; that for `O=C(Nc1ccccc1)Nc1nc2ccc([N+](=O)[O-])cc2[nH]1` was 105%.

With `Clc1ccc2c(N/N=C/c3c[nH]c4ccccc34)ccnc2c1`, the growth is -75.1% (active).

For `CCOC(=O)c1ccc(NC2=CC(=O)C(C)=C(C)C2=O)cc1`, the growth is 70.5%. The value for `Cc1nc(/N=C(N)/N=C(\N)c2cccc(Br)c2)sc1C` was 50%; that for `O=C(CSc1nc2ccccc2c(=O)n1-c1ccccc1)Nc1ccc(S(=O)(=O)Nc2nccs2)cc1` was 80.4%; that for `Brc1cc(-c2cc(-c3ccc4c(c3)OCCO4)[nH]n2)cs1` was 61%. The value for `CC/C(=C(/c1ccc(Cl)cc1)c1ccc(OCCN)cc1)c1ccccc1` was 116%; that for `CSc1ccc(C(=NNS(=O)(=O)c2ccc(C)cc2)c2ccc(Cl)cc2)cc1` was 98.6%. As for `O=C1Nc2ccc(F)cc2/C1=C\C(=O)c1ccc(NS(=O)(=O)c2ccccc2)cc1`, the growth is 103%. The value for `N/C(=N\C(N)=N\c1nc2ccccc2s1)c1ccc(Cl)cc1` was 1.11% (active). Consider `CCC1=Cc2c(OC)cccc2OC12C=Cc1c(OC)cccc1O2` (stereo not given), for which the growth was 43.2%. The same measure for `COc1cc(C(C)=C(c2ccc(OCCN(C)C)cc2)c2ccc(OCCN(C)C)cc2)ccc1F`: 97.2%; for `CCCCCCN1C=C/C(=C\C(=O)n2ccc3ccccc32)c2ccccc21`: 89.6%. As to `COc1ccccc1Cn1cc(C#N)c(N)c1C(=O)c1ccc(Br)cc1`, the growth is 104%. The same measure for `CC(=O)N1N=C(c2cc3ccccc3oc2=O)CC1c1cn(-c2ccccc2)nc1-c1ccc(C)cc1` (stereo not given): 93%; for `COc1ccc(-c2cnc(NC(=O)CCCCCCNC(=O)C(O)(O)C(F)(F)F)s2)cc1`: 1.79% (active); for `C=C(C)[C@@H]1CC[C@]2(COCCCNCCCN)CC[C@]3(C)[C@H](CC[C@@H]4[C@@]5(C)CC[C@H](O)C(C)(C)[C@@H]5CC[C@]43C)[C@@H]12`: -51.3% (active). The same measure for `O=C1/C(=C/c2cc(F)cc(F)c2)Cc2cc3c(cc21)OCO3`: 58%.
